# Publication PMC5540273 (PLoS ONE, 2017)
# Where two headings read alike, the source gives them in different places.
# Key:
# SgK110 = details: concentration: 1 μM, replicates: in singlicate; n = 1
# TAK1 = system: T1, TAK1; details: concentration: 1 μM, replicates: in singlicate; n = 1
# T1 construct: gene MAP3K7
# TAOK1 = details: concentration: 1 μM, replicates: in singlicate; n = 1
# TAOK2 = details: concentration: 1 μM, replicates: in singlicate; n = 1
# TAOK3 = details: concentration: 1 μM, replicates: in singlicate; n = 1
# TBK1 = details: concentration: 1 μM, replicates: in singlicate; n = 1
# TEC = details: concentration: 1 μM, replicates: in singlicate; n = 1
# TESK1 = details: concentration: 1 μM, replicates: in singlicate; n = 1
# TGFBR1 = details: n = 1
# TGFBR2 = details: concentration: 1 μM, replicates: in singlicate; n = 1
# TIE1 = details: concentration: 1 μM, replicates: in singlicate; n = 1
# TIE2 = system: T2, TIE2; details: concentration: 1 μM, replicates: in singlicate; n = 1
# T2 construct: gene TEK
# TLK1 = details: concentration: 1 μM, replicates: in singlicate; n = 1
# TLK2 = details: concentration: 1 μM, replicates: in singlicate; n = 1
# TNIK = details: concentration: 1 μM, replicates: in singlicate; n = 1
# TNK1 = details: concentration: 1 μM, replicates: in singlicate; n = 1
# TNK2 = details: concentration: 1 μM, replicates: in singlicate; n = 1
# TNNI3K = details: concentration: 1 μM, replicates: in singlicate; n = 1
# TRKA = system: T3, TRKA; details: concentration: 1 μM, replicates: in singlicate; n = 1
# T3 construct: gene NTRK1
# TRKB = details: concentration: 1 μM, replicates: in singlicate; n = 1
# [1] = concentration: 1 μM, replicates: in singlicate
# 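Further: KINOMEscan kinase panel screen.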
smiles,measurement,setting,value
FC(F)(F)c1ccc(-c2cc(-c3c[nH]nc3-c3ccccn3)ccn2)cc1 [GW599550],%Inh,SgK110,0%
same,%Inh,TAK1,28%
same,%Inh,TAOK1,0%
same,%Inh,TAOK2,0%
same,%Inh,TAOK3,0%
same,%Inh,TBK1,18%
same,%Inh,TEC,0%
same,%Inh,TESK1,17%
same,%Inh,TGFBR1; 1 µM,88%
same,%Inh,TGFBR2,77%
same,%Inh,TIE1,4%
same,%Inh,TIE2,0%
same,%Inh,TLK1,11%
same,%Inh,TLK2,11%
same,%Inh,TNIK,78%
same,%Inh,TNK1,0%
same,%Inh,TNK2,16%
same,%Inh,TNNI3K,0%
same,%Inh,TRKA,0%
same,%Inh,TRKB,0%
CN1c2ccc(-c3ccc(C(=O)NCCO)cc3)cc2-c2[nH]ncc2S1(=O)=O,%Inh,SgK110,0%
same,%Inh,TAK1,63%
same,%Inh,TAOK1,0%
same,%Inh,TAOK2,30%
same,%Inh,TAOK3,0%
same,%Inh,TBK1,31%
same,%Inh,TEC,1%
same,%Inh,TESK1,17%
same,%Inh,TGFBR1; [1],0%
same,%Inh,TGFBR2,0%
same,%Inh,TIE1,0%
same,%Inh,TIE2,3%
same,%Inh,TLK1,22%
same,%Inh,TLK2,30%
same,%Inh,TNIK,43%
same,%Inh,TNK1,52%
same,%Inh,TNK2,10%
same,%Inh,TNNI3K,3%
same,%Inh,TRKA,0%
same,%Inh,TRKB,0%
C[C@@H]1CCN(C(=O)CO)C[C@@H]1N(C)c1ncnc2[nH]ccc12,%Inh,SgK110,0%
same,%Inh,TAK1,27%
same,%Inh,TAOK1,0%
same,%Inh,TAOK2,0%
same,%Inh,TAOK3,0%
same,%Inh,TBK1,1%
same,%Inh,TEC,3%
same,%Inh,TESK1,12%
same,%Inh,TGFBR1; [1],7%
same,%Inh,TGFBR2,4%
same,%Inh,TIE1,3%
same,%Inh,TIE2,2%
same,%Inh,TLK1,0%
same,%Inh,TLK2,0%
same,%Inh,TNIK,6%
same,%Inh,TNK1,62%
same,%Inh,TNK2,0%
same,%Inh,TNNI3K,0%
same,%Inh,TRKA,15%
same,%Inh,TRKB,10%
Nc1nc(-c2ccc3c(N)n[nH]c3c2)cc(N2CCCCC2)n1 [GSK2228768],%Inh,SgK110,0%
same,%Inh,TAK1,0%
same,%Inh,TAOK1,0%
same,%Inh,TAOK2,0%
same,%Inh,TAOK3,0%
same,%Inh,TBK1,23%
same,%Inh,TEC,2%
same,%Inh,TESK1,0%
same,%Inh,TGFBR1; [1],0%
same,%Inh,TGFBR2,0%
same,%Inh,TIE1,6%
same,%Inh,TIE2,0%
same,%Inh,TLK1,0%
same,%Inh,TLK2,0%
same,%Inh,TNIK,0%
same,%Inh,TNK1,0%
same,%Inh,TNK2,13%
same,%Inh,TNNI3K,0%
same,%Inh,TRKA,0%
same,%Inh,TRKB,0%
CSc1ccc(NC2=C(c3ccccc3Cl)C(=O)NC2=O)cc1 [SB-342411],%Inh,SgK110,0%
same,%Inh,TAK1,7%
same,%Inh,TAOK1,0%
same,%Inh,TAOK2,1%
same,%Inh,TAOK3,0%
same,%Inh,TBK1,27%
same,%Inh,TEC,10%
same,%Inh,TESK1,6%
same,%Inh,TGFBR1; [1],0%
same,%Inh,TGFBR2,0%
same,%Inh,TIE1,40%
same,%Inh,TIE2,0%
same,%Inh,TLK1,35%
same,%Inh,TLK2,6%
same,%Inh,TNIK,0%
same,%Inh,TNK1,0%
same,%Inh,TNK2,0%
same,%Inh,TNNI3K,29%
same,%Inh,TRKA,20%
same,%Inh,TRKB,0%
COc1ccc(NC(=O)c2ccc(-c3cc(-c4nnc(C)o4)ccc3C)cc2)cc1 [GW595885],%Inh,SgK110,13%
same,%Inh,TAK1,0%
same,%Inh,TAOK1,0%
same,%Inh,TAOK2,0%
same,%Inh,TAOK3,0%
same,%Inh,TBK1,0%
same,%Inh,TEC,2%
same,%Inh,TESK1,24%
same,%Inh,TGFBR1; [1],6%
same,%Inh,TGFBR2,0%
same,%Inh,TIE1,14%
same,%Inh,TIE2,0%
same,%Inh,TLK1,0%
same,%Inh,TLK2,0%
same,%Inh,TNIK,0%
same,%Inh,TNK1,0%
same,%Inh,TNK2,21%
same,%Inh,TNNI3K,0%
same,%Inh,TRKA,0%
same,%Inh,TRKB,17%
N#Cc1ccc(Oc2ccc(Nc3ncnc4cc[nH]c34)cc2Cl)cc1,%Inh,SgK110,0%
same,%Inh,TAK1,7%
same,%Inh,TAOK1,0%
same,%Inh,TAOK2,0%
same,%Inh,TAOK3,0%
same,%Inh,TBK1,24%
same,%Inh,TEC,0%
same,%Inh,TESK1,5%
same,%Inh,TGFBR1; [1],1%
same,%Inh,TGFBR2,5%
same,%Inh,TIE1,0%
same,%Inh,TIE2,20%
same,%Inh,TLK1,22%
same,%Inh,TLK2,0%
same,%Inh,TNIK,9%
same,%Inh,TNK1,0%
same,%Inh,TNK2,2%
same,%Inh,TNNI3K,26%
same,%Inh,TRKA,17%
same,%Inh,TRKB,0%
Cc1ccc(O)cc1Nc1cc(C(F)(F)F)nc2ccc(-c3ccncc3)cc12 [GW630823],%Inh,SgK110,0%
same,%Inh,TAK1,0%
same,%Inh,TAOK1,0%
same,%Inh,TAOK2,5%
same,%Inh,TAOK3,0%
same,%Inh,TBK1,5%
same,%Inh,TEC,92.1%
same,%Inh,TESK1,6%
same,%Inh,TGFBR1; [1],5%
same,%Inh,TGFBR2,0%
same,%Inh,TIE1,0%
same,%Inh,TIE2,3%
same,%Inh,TLK1,21%
same,%Inh,TLK2,0%
same,%Inh,TNIK,1%
same,%Inh,TNK1,0%
same,%Inh,TNK2,17%
same,%Inh,TNNI3K,14%
same,%Inh,TRKA,0%
same,%Inh,TRKB,0%
COC(=O)c1c(-c2ccccc2)c2cc(Cl)ccc2c(=O)n1Cc1ccc(S(C)(=O)=O)cc1,%Inh,SgK110,46%
same,%Inh,TAK1,17%
same,%Inh,TAOK1,0%
same,%Inh,TAOK2,0%
same,%Inh,TAOK3,0%
same,%Inh,TBK1,20%
same,%Inh,TEC,0%
same,%Inh,TESK1,0%
same,%Inh,TGFBR1; [1],7%
same,%Inh,TGFBR2,5%
same,%Inh,TIE1,4%
same,%Inh,TIE2,0%
same,%Inh,TLK1,19%
same,%Inh,TLK2,0%
same,%Inh,TNIK,4%
same,%Inh,TNK1,0%
same,%Inh,TNK2,0%
same,%Inh,TNNI3K,19%
same,%Inh,TRKA,0%
same,%Inh,TRKB,0%
